For eight compounds, Potency results are on record in PubChem BioAssay (NCATS).

Records with an inconclusive call do not appear. Entries that show only a call come without a potency. Activity calls are given as the source filed them. The call rests on the fitted dose curve; in most records, active means well fitted inhibition curve with a large enough effect; inconclusive means small, poorly fitted or top-dose-only effect; inactive means flat fitted curve, though single readings scatter.

In the assay the test system is CRL-7250. In words: qHTS assay to identify novel small-molecules to repurpose for Merkel cell carcinoma treatment (AID 1296009). Further: nearly all actives have a fitted effect of over 60% in size. To be noted: MCC and control cell lines, CellTiter-Glo viability, 72 h; series mostly up to 92 µM. In a few lines:
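qHTS format: cells treated with library compounds in DMSO across 8 (NPC) or 11 (MIPE) concentrations. Readout after 72 hr at 37 degree celsius was CellTiter-Glo luminescence.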
A general note: In qHTS, concentration-response curves come from the screen itself.
Consider `O=C(Nc1ccn[nH]1)c1c(F)cccc1F`, for which the Potency entry is “inactive”.

Consider `Cn1nccc1-c1ccccc1Oc1ccc(S(=O)(=O)Nc2nccs2)cc1C#N`, for which the Potency entry was “inactive”. For `COc1c(C(C)C)c(O)c(O)c2c1C(OC)[C@H]1OC(=O)[C@@]23CCCC(C)(C)[C@H]13` (stereo partly drawn) the value was “inactive”. For `CCNC(=O)C1CC(F)(c2ccc(CN3CCCC3)c(F)c2)C1` (stereo not drawn) the value was “inactive”. For the compound `C=CC(=O)N1CC(N2CCN(C(=O)CNc3cc(C4CC4)c(Cl)cc3O)CC2)C1`, the Potency entry was “inactive”. As for `C=C1[C@H]2[C@H](O[C@@H]3O[C@H](COC(=O)/C=C/c4cc(OC)c(O)c(OC)c4)[C@@H](O)[C@H](O)[C@H]3O)OC=C(C(=O)O)[C@H]2C[C@@H]1O`, the entry is “inactive”. For `CCOC(=O)c1ccc(NC2CCCCC2)c(N)c1` the value was “inactive”.

On to `COc1cc(C2c3cc(O)c(OC)cc3CC(CO)C2CO)ccc1O` (stereo not drawn), for which the Potency result is “inactive”.
